Data taken from paper PMC4336329 (PLoS ONE, 2015).
Among all 310,000 compounds or so, about 14,000 (4.5%) showed an effect of 50% or more. The effect is printed as a negative number. For the sample, strong results were picked, then their nearest neighbours and some compounds at random.

Target: human ether-à-go-go-related gene (hERG) potassium channel (human, UniProt Q12809)
Experiment: primary screen, population patch clamp on CHO cells stably expressing hERG; higher = less effect of the substance
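Also: peak tail current of the secondary pulse compared with the same well before compound.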

Chain of human ether-à-go-go-related gene (hERG) potassium channel (Q12809 whole entry, looked up): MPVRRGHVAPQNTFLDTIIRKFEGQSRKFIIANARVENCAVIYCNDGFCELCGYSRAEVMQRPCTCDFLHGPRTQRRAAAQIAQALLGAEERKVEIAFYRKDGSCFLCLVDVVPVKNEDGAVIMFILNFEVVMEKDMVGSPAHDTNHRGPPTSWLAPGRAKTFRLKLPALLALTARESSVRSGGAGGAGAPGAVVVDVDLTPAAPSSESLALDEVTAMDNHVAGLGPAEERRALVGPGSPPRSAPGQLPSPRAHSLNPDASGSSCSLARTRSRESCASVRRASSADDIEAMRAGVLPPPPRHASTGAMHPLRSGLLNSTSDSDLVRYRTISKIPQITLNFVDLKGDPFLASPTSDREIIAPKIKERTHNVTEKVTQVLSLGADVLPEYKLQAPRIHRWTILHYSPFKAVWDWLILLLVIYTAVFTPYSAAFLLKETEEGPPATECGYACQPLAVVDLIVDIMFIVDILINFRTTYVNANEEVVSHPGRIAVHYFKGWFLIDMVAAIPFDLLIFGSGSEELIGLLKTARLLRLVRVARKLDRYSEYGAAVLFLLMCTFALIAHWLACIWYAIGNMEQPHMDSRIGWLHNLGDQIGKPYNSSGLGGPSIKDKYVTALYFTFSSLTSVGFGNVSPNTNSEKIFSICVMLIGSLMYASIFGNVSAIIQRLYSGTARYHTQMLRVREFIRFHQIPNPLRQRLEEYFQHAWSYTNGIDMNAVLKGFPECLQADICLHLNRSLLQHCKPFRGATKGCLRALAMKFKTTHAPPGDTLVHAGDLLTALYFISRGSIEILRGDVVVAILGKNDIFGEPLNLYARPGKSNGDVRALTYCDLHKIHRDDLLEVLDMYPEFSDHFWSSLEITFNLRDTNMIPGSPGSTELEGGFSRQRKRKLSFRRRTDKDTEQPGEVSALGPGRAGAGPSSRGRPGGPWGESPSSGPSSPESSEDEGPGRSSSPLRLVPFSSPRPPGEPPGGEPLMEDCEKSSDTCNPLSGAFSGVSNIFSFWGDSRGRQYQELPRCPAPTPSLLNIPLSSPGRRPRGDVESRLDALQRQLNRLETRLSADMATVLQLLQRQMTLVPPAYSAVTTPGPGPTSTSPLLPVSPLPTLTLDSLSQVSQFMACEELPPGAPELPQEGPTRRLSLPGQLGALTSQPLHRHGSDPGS

Compound | hERG current change (%, negative = inhibition) at 10uM [%]
Cc1c(N=C/C=C/c2ccccc2)c(=O)n(-c2ccccc2)n1C | 11.1
Cn1c(=O)cc(SCC(=O)N2CCC3(CC2)OCCO3)c2ccccc21 | -1.64
CCC1(CC)C(=O)C2=C3C1[C@H](C(=O)OC)C=C(C(=O)OC)C[C@H]3[C@H]1C(=O)NC(=O)[C@H]1[C@H]2C (stereo partly shown) | 3.57
CC(C)(C)c1ccc(C(=O)NCc2ccc(Cl)cc2)cc1 | 12.6
COc1ccc(-c2nc(NC(=O)C3CC(=O)N(Cc4ccco4)C3)sc2C)cc1 (stereo not shown) | -34.3
Cc1c(OC(C)C(=O)NCCCN2CCOCC2)ccc2c1oc(=O)c1ccccc12 (stereo not shown) | 6.19
COc1ccc(C(=O)CN2CCN(S(=O)(=O)c3cccc([N+](=O)[O-])c3)CC2)cc1OC | -5.28
Cc1ccc(Cl)c(OCCN2CCc3ccccc3C2)c1.Cl | -9.17
CCCCN(C)C(=O)C1CCN(Cc2ccccn2)CC1.O=C(O)C(=O)O | -4.27
COc1ccc(-n2nnnc2CNC(=O)C(=O)c2c[nH]c3ccccc23)cc1 | 6.27
COc1cccc(N2CCN(Cc3nc(N)nc(N4CCCc5ccccc54)n3)CC2)c1 | -45
CCCCn1c(N)c(N(CC)C(=O)c2cccc(OCc3ccccc3)c2)c(=O)[nH]c1=O | -9.67
Cc1ccc(C(=O)CSc2nnc(-c3ccncc3)n2C)cc1 | -3.2
Cn1c(=O)oc2cc(S(=O)(=O)Nc3cccc([N+](=O)[O-])c3)ccc21 | 4.69
O=C(CN1CCOCC1)Nc1ccc(Cl)cc1 | -1.12
COCC1CCCCN1Cc1cn[nH]c1-c1ccc2cc(OC)ccc2c1 (stereo not shown) | -70.2
NC(=O)CSc1nnc(-c2cnccn2)n1Cc1ccco1 | 7.06
CCN(CCCNS(=O)(=O)c1cc(-c2cc(C)no2)ccc1C)Cc1ccccc1 | -61.3
CCOc1ccc(CCNC(=O)Nc2ccccc2C)cc1OCC | 5.4
O=C(N/C(=C/c1ccccc1)C(=O)N1CCCCC1)c1ccccc1 | 29.9
CN(C(=O)CSc1nc(-c2ccccc2)cs1)C1CCS(=O)(=O)C1 (stereo not shown) | -19.6
CCOCCCNc1nc(-c2ccccc2)nc2ccccc12.Cl | -27.5
CC1CCC(CN2C(Nc3ccccc3)=NC[C@@H]2C)CC1 (stereo partly shown) | -9.6

Compound | hERG current change (%, negative = inhibition) at 10uM [%]
O=C(NCCN1CCN(c2ccccc2)CC1)Nc1ccccc1Cl | -43.3
CC(C)CCNC(=O)CCn1nc(-c2ccccc2)ccc1=O | -46.8
COc1ccc(CNC(=O)CN(Cc2ccc(Cl)cc2)C(=O)c2csnn2)cc1 | -71.7
CCN(CC)CCCNC(=O)c1ccc(OCC(=O)Nc2ccccc2C(F)(F)F)c(OC)c1 | -70.5
O=C(O)CCC(=O)N1CCN(c2ccccn2)CC1 | 9.16
CC(C)(C)C(=O)CNS(=O)(=O)c1ccc(S(=O)(=O)NC2CC2)cc1 | 12.3
CC(Nc1ccc(Cl)cc1)C(=O)NN (stereo not shown) | -5.86
CCC(=O)OC1(C)C(=O)C=C2C=C(C3CC3)OC=C2C1=O (stereo not shown) | 12.5
CCN(CC)CCCCCC(=O)Nc1ccccc1C(=O)Nc1ccccc1 | -55.8
CCOC(=O)N1CCC(NC(=O)c2cc3c(-c4ccccc4F)nn(C)c3s2)CC1 | 13.5
O=[N+]([O-])c1ccc(Cc2nnc(-c3ccc(F)cc3)o2)cc1 | -57.2
Cc1cc(-c2ccccc2)nc(SCc2ccc(C(=O)O)cc2)n1 | 23.8
COc1ccc(-c2nnc3sc(-c4ccccn4)nn23)cc1 | -13.2
Cc1ccc(-c2nn(-c3ccccc3)cc2CO)o1 | -0.28
Cc1ccc(NC(=S)NC2CCN(Cc3ccccc3)CC2)c(C)c1 | -12.9
Cc1ccc(-c2ccc(=O)n(CC(=O)NCCN3CCCCC3C)n2)cc1 (stereo not shown) | 0.96
Cc1oc(-c2cccs2)nc1CN1CCN(CC(C)C)C(CCO)C1 (stereo not shown) | 5.96
Cc1cc(C)c2nc(NNC(=O)c3cc(-c4cccs4)nc4ccccc34)sc2c1 | 18.3
Cc1cc(=O)oc2cc(OCC(=O)NCc3ccco3)ccc12 | -6.81
COc1ccc(C(=O)CCN2CCN(c3ccccc3F)CC2)cc1.Cl | -71.5
COc1ccc(/C=C/c2cc(C(F)(F)F)on2)cc1 | 16.4
OC(COc1ccccc1)CN1CCCCCC1 (stereo not shown) | -4.43
CCn1cc(-c2cc(C(F)(F)F)n3nc(C(=O)O)cc3n2)c(C)n1 | -8.81

Compound | hERG current change (%, negative = inhibition) at 10uM [%]
[O-]/C(=C(\C(=S)Nc1ccc(SC(F)F)cc1)[n+]1ccccc1)c1cc(Cl)ccc1Cl | 1.83
O=C(c1cc2ccccc2oc1=O)N1CCN(c2ncccn2)CC1 | 8.16
CC1CCCN(C(=O)COC(=O)c2cc([N+](=O)[O-])ccc2N2CCOCC2)C1 (stereo not shown) | -14.6
Cl.Fc1ccc(C(c2nnnn2Cc2ccco2)N2CCN(C3CCCCC3)CC2)cc1 (stereo not shown) | -65.6
COCCNC(=O)/C(C#N)=C/c1cccc(/C=C(\C#N)C(=O)NCCOC)c1 | 0.707
CC(C)(C)c1ccc(NC(=O)N2CCCN(c3ccc([N+](=O)[O-])cn3)CC2)cc1 | -25.9
Cc1ccc(-c2cc(-c3ccccc3)c(C#N)c(Br)n2)cc1 | -4.18
CCn1c(=O)c(C(=O)CN2CCN(Cc3ccc4c(c3)OCO4)CC2)c(N)n(Cc2ccccc2)c1=O | -72
CCOC(=O)/C=C/c1ccc2c(c1)S(=O)(=O)N(Cc1ccc(OC)cc1)[C@H]2CC(=O)OCC | -18.2
CCCCCC(=O)Nc1ccc2oc(-c3cccnc3)nc2c1 | -6.74
CCN(C(=O)COC(=O)c1ccccc1NC(=O)c1ccco1)C1CCS(=O)(=O)C1 (stereo not shown) | -72.1
COc1cccc(-c2nn(-c3ccccc3)cc2CNC(C)Cn2cncn2)c1 (stereo not shown) | -42.5
COc1cccc(O)c1CN1CCC(C(=O)Nc2ccc(Oc3cccnc3)cc2)CC1 | -47.4
O=C(CCCN1C(=O)c2ccccc2C1=O)N1CCC(c2ccccc2)C1 (stereo not shown) | -58.6
Cc1ccc(N(C)S(=O)(=O)c2ccc(-c3ccc(=O)[nH]n3)s2)cc1C | 13.7
Oc1ccccc1C1=NN(c2ccccc2)C(c2ccc(F)cc2)C1 (stereo not shown) | 9.68
Cn1ccs/c1=N\C(=O)Nc1cccc(Cl)c1 | 0.433
CC(=O)NCC(=O)OCc1ccc([N+](=O)[O-])cc1 | 3.26
CN(C)S(=O)(=O)c1ccc(Cl)c(NC(=O)CN2CCN(Cc3ccc4c(c3)OCO4)CC2)c1 | -64.6
CCN1CCN(CCOc2ccccc2OCc2ccccc2)CC1.O=C(O)C(=O)O | -73.2
Cn1cc(CN2CCC(C(=O)Nc3cccc(-c4cccc(F)c4)c3)CC2)cn1 | -67.4
CCCCc1cc(=O)oc2cc(C)cc(O)c12 | -17.2
Cc1cccc(OCC(=O)N2CCC(N3CCCCCC3)CC2)c1 | -11.2

Compound | hERG current change (%, negative = inhibition) at 10uM [%]
CCN(CC(=O)Nc1ccc(NC(C)=O)cc1)C(=O)c1cc(-c2ccccc2)nn1-c1ccccc1 | 8.43
CC1=NNC(=O)C1CC(=O)N/N=C/C(Br)=C/c1ccccc1 (stereo not shown) | 9.09
Cc1cc(NO)c(C(C)C)cc1N=O | -2.87
CCOC(=O)C1CCN(S(=O)(=O)c2c(C)noc2C)CC1 | -37.9
O=C(O)c1cc(-c2ccc3c(c2)OCO3)nc2ccc(Br)cc12 | 9.07
Cc1ccc(S(=O)(=O)N2CCCCC2)cc1NC(=O)Cn1ccc(C(F)(F)F)n1 | -8.63
O=C(NCc1ccccc1)C1CCC(=O)N(CC2CCCCC2)C1 (stereo not shown) | 9.03
CCS(=O)(=O)N1CCC(C(=O)Oc2ccccc2OC)CC1 | 18.5
CC1(c2ccccc2Cl)NC(=O)N(CC(=O)N2CCN(S(=O)(=O)c3ccccc3)CC2)C1=O (stereo not shown) | 7.55
COCCCn1c(-c2cccc(Cl)c2)nc2c1c(=O)[nH]c(=O)n2Cc1ccccc1 | -0.77
CCCCNC(=O)/C=C/c1ccc(S(=O)(=O)Nc2ccc(OC)cc2)cc1 | 3.52
COc1ccc(NC(C)=O)cc1NC(=O)c1ccc(Cl)cc1 | -18.2
Cc1ccc2c(c1)[nH]c1c(N3CCN(Cc4ccccc4)CC3)ncnc12 | -24.5
Nc1nc(CSC(=S)N2CCN(c3ccccc3)CC2)nc(Nc2ccc(F)cc2)n1 | 2.14
COc1ccccc1N1CCN(C(=O)c2cn(-c3ccccc3)nc2-c2cccnc2)CC1 | -50.2
COC(=O)CCC(=O)OC1(C)C(=O)C2=CN(C3CCCC3)C(c3ccc(OC)cc3)=CC2=C(Br)C1=O (stereo not shown) | -52.6
COc1ccccc1CNC(=O)Cn1cc([N+](=O)[O-])ccc1=O | 15.2
Cc1ccc(NC(=O)c2cc([N+](=O)[O-])ccc2NCc2cccnc2)cc1Cl | -41.7
Cl.c1ccc(SCCOCCN2CCOCC2)cc1 | 14.3
CCCN(CC1CC1)C(=S)Nc1ccc(C(C)=O)cc1 | 0.105
O=C(Nc1ccc(N2CCN(C(=O)c3ccc(Cl)cc3)CC2)cc1)c1ccc(Br)o1 | -75.3
O=C(c1ccc(F)cc1)N1CCC(c2ccccc2)C1 (stereo not shown) | 2.75
